Test results reported in PubChem BioAssay AID1159580 (chemical genetic matrix, 2015).
Where “and” joins values, the source holds several entries; their conditions need not be identical. Equal values may be shown once. The whole screen tested about 5,500 compounds, of which about 2,000 (36%) were called active. Another 18% or so got no clear call; they are omitted. Rule as the data show it: active = normalized growth mostly below about 0.91 (no sharp cut-off); inconclusive = no clear call, values can overlap the other calls; inactive = mostly above about 0.92. The list shows a part of the results.

Assay: chemical genetic growth profiling, strain panel (AID 1159580);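 also: tested at 20 µM; growth read once vehicle control cultures reached saturation at 30 °C; 1 = growth at the plate median or of vehicle wells; lower values mean less growth of the strain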
Conditions: growth OD
[1] = S. cerevisiae deletion strains, locus YAL013W, strain DEP1, active compounds read low
[2] = S. cerevisiae deletion strains, locus YDR150W, strain NUM1, active compounds read low
[3] = S. cerevisiae deletion strains, locus YGR078C, strain PAC10, active compounds read low
[4] = S. cerevisiae deletion strains, locus YMR307W, strain GAS1, active compounds read low
[5] = S. cerevisiae deletion strains, locus YNL322C, strain KRE1, active compounds read low

Measured: normalized growth

CC(=O)OC/C=C(C)/C=C/C=C(C)/C=C/C1=C(C)CCCC1(C)C
inactive: [1] 1.02 | S. cerevisiae deletion strains, locus YBR021W, strain FUR4, active compounds read low 1.03 | S. cerevisiae deletion strains, locus YBR229C, strain ROT2, active compounds read low 1.02 | S. cerevisiae deletion strains, locus YCL029C, strain bik1, active compounds read low 1 | S. cerevisiae deletion strains, locus YDL035C, strain GPR1, active compounds read low 1.01 | S. cerevisiae deletion strains, locus YDL074C, strain BRE1, active compounds read low 1.03 | S. cerevisiae deletion strains, locus YDL101C, strain DUN1, active compounds read low 1.03 | S. cerevisiae deletion strains, locus YDL134C, strain PPH21, active compounds read low 1 | S. cerevisiae deletion strains, locus YDL185W, strain tfp1, active compounds read low 0.992 | S. cerevisiae deletion strains, locus YDL192W, strain arf1, active compounds read low 0.994 | S. cerevisiae deletion strains, locus YDR101C, strain arx1, active compounds read low 0.988 | [2] 1.01 | S. cerevisiae deletion strains, locus YDR162C, strain NBP2, active compounds read low 1.01 | S. cerevisiae deletion strains, locus YDR318W, strain mcm21, active compounds read low 1 | S. cerevisiae deletion strains, locus YDR388W, active compounds read low 0.994 | S. cerevisiae deletion strains, locus YDR502C, strain sam2, active compounds read low 0.996 | S. cerevisiae deletion strains, locus YEL061C, strain CIN8, active compounds read low 1.02 | S. cerevisiae deletion strains, locus YER110C, active compounds read low 0.992 | S. cerevisiae deletion strains, locus YER155C, strain BEM2, active compounds read low 1.02 | S. cerevisiae deletion strains, locus YER167W, strain BCK2, active compounds read low 1.02 | S. cerevisiae deletion strains, locus YGL078C, strain dbp3, active compounds read low 0.982 | S. cerevisiae deletion strains, locus YGL086W, strain mad1, active compounds read low 1 | S. cerevisiae deletion strains, locus YGL248W, strain PDE1, active compounds read low 1.03 | [3] 1.04 | S. cerevisiae deletion strains, locus YGR135W, strain pre9, active compounds read low 0.984 | S. cerevisiae deletion strains, locus YGR252W, strain gcn5, active compounds read low 0.982 | S. cerevisiae deletion strains, locus YHR030C, strain SLT2, active compounds read low 1.02 and 1.06 | S. cerevisiae deletion strains, locus YHR079C, strain IRE1 (second series), active compounds read low 1 | S. cerevisiae deletion strains, locus YHR079C, strain IRE1, active compounds read low 1.06 | S. cerevisiae deletion strains, locus YHR094C, strain hxt1, active compounds read low 0.991 | S. cerevisiae deletion strains, locus YHR129C, strain ARP1, active compounds read low 1.02 | S. cerevisiae deletion strains, locus YHR200W, strain rpn10, active compounds read low 0.999 | S. cerevisiae deletion strains, locus YIL066C, strain RNR3, active compounds read low 1.02 | S. cerevisiae deletion strains, locus YIL073C, strain SPO22, active compounds read low 1.02 | S. cerevisiae deletion strains, locus YIL125W, strain kgd1, active compounds read low 0.992 | S. cerevisiae deletion strains, locus YIR030C, strain dcg1, active compounds read low 0.994 | S. cerevisiae deletion strains, locus YJL095W, strain BCK1, active compounds read low 1.05 and 1.04 | S. cerevisiae deletion strains, locus YJL134W, strain LCB3, active compounds read low 1.02 | S. cerevisiae deletion strains, locus YJL168C, strain set2, active compounds read low 0.999 | S. cerevisiae deletion strains, locus YJL187C, strain SWE1 (second series), active compounds read low 1.02 | S. cerevisiae deletion strains, locus YJR043C, strain POL32, active compounds read low 1.02 | S. cerevisiae deletion strains, locus YJR066W, strain TOR1, active compounds read low 0.959 | S. cerevisiae deletion strains, locus YJR075W, strain HOC1, active compounds read low 1.03 | S. cerevisiae deletion strains, locus YKL009W, strain mrt4, active compounds read low 1.01 | S. cerevisiae deletion strains, locus YKL068W, active compounds read low 1 | S. cerevisiae deletion strains, locus YKL085W, strain MDH1 (second series), active compounds read low 0.993 | S. cerevisiae deletion strains, locus YKL085W, strain MDH1, active compounds read low 0.993 | S. cerevisiae deletion strains, locus YKL190W, strain CNB1, active compounds read low 1.01 | S. cerevisiae deletion strains, locus YKR001C, strain vps1, active compounds read low 0.999 | S. cerevisiae deletion strains, locus YLR039C, strain RIC1, active compounds read low 1.05 | S. cerevisiae deletion strains, locus YLR058C, strain SHM2, active compounds read low 1.01 | S. cerevisiae deletion strains, locus YLR102C, strain apc9, active compounds read low 1 | S. cerevisiae deletion strains, locus YLR113W, strain HOG1, active compounds read low 0.981 | S. cerevisiae deletion strains, locus YLR262C, strain YPT6, active compounds read low 1.03 | S. cerevisiae deletion strains, locus YLR268W, strain sec22, active compounds read low 1.01 | S. cerevisiae deletion strains, locus YLR330W, strain CHS5, active compounds read low 1.02 | S. cerevisiae deletion strains, locus YLR342W, strain FKS1 (second series), active compounds read low 0.986 | S. cerevisiae deletion strains, locus YLR371W, strain rom2, active compounds read low 1 | S. cerevisiae deletion strains, locus YLR418C, strain cdc73, active compounds read low 0.986 | S. cerevisiae deletion strains, locus YML016C, strain PPZ1, active compounds read low 1.01 | S. cerevisiae deletion strains, locus YML032C, strain rad52, active compounds read low 0.998 | S. cerevisiae deletion strains, locus YML124C, strain tub3, active compounds read low 0.999 | S. cerevisiae deletion strains, locus YMR078C, strain ctf18, active compounds read low 1.01 | S. cerevisiae deletion strains, locus YMR223W, strain ubp8, active compounds read low 1.01 | [4] 0.898 | S. cerevisiae deletion strains, locus YNL067W, strain RPL9B, active compounds read low 1.03 | S. cerevisiae deletion strains, locus YNL183C, strain NPR1, active compounds read low 0.953 | S. cerevisiae deletion strains, locus YNL233W, strain BNI4, active compounds read low 1.05 | S. cerevisiae deletion strains, locus YNL250W, strain rad50, active compounds read low 0.989 | S. cerevisiae deletion strains, locus YNL271C, strain bni1, active compounds read low 0.988 | S. cerevisiae deletion strains, locus YNL298W, strain CLA4, active compounds read low 0.981 | S. cerevisiae deletion strains, locus YNL307C, strain MCK1, active compounds read low 1 | [5] 1.02 | S. cerevisiae deletion strains, locus YNR052C, strain pop2, active compounds read low 0.996 | S. cerevisiae deletion strains, locus YOL006C, strain TOP1, active compounds read low 1.06 | S. cerevisiae deletion strains, locus YOL012C, strain htz1 1.19 | S. cerevisiae deletion strains, locus YOL147C, strain pex11, active compounds read low 0.997 | S. cerevisiae deletion strains, locus YOR061W, strain CKA2, active compounds read low 1.01 | S. cerevisiae deletion strains, locus YOR069W, strain VPS5, active compounds read low 1.02 | S. cerevisiae deletion strains, locus YOR136W, strain idh2, active compounds read low 1 | S. cerevisiae deletion strains, locus YOR144C, strain elg1, active compounds read low 0.998 | S. cerevisiae deletion strains, locus YOR184W, strain ser1, active compounds read low 0.998 | S. cerevisiae deletion strains, locus YOR231W, strain MKK1, active compounds read low 1.04 | S. cerevisiae deletion strains, locus YOR316C, strain cot1, active compounds read low 0.999 | S. cerevisiae deletion strains, locus YPL241C, strain CIN2, active compounds read low 1.01 | S. cerevisiae deletion strains, locus YPL256C, strain CLN2, active compounds read low 1.08 | S. cerevisiae deletion strains, locus YPR119W, strain clb2, active compounds read low 1 | S. cerevisiae deletion strains, locus YPR141C, strain kar3, active compounds read low 0.992 | S. cerevisiae deletion strains, locus YPR163C, strain tif3, active compounds read low 0.994 | S. cerevisiae deletion strains, locus YPR167C, strain met16, active compounds read low 1 | S. cerevisiae deletion strains, strain wtn01, active compounds read low 0.995 | S. cerevisiae strains, strain wild type, active compounds read low 1.02

CC1=C(/C=C/C(C)=C/C=C/C(C)=C/C(=O)Nc2ccc(O)cc2)C(C)(C)CCC1
inactive: [1] 0.99 | S. cerevisiae deletion strains, locus YAL040C, strain CLN3, active compounds read low 1.09 | S. cerevisiae deletion strains, locus YCL061C, strain MRC1 (second series), active compounds read low 0.995 | [2] 1.01 | S. cerevisiae deletion strains, locus YDR363W, strain ESC2, active compounds read low 0.968 | S. cerevisiae deletion strains, locus YER002W, strain NOP16, active compounds read low 1.02 | [3] 1.02 | S. cerevisiae deletion strains, locus YMR263W, strain SAP30, active compounds read low 0.994 | [4] 0.989 | S. cerevisiae deletion strains, locus YNL128W, strain TEP1, active compounds read low 1.02 | S. cerevisiae deletion strains, locus YNL175C, strain NOP13, active compounds read low 1.02 | S. cerevisiae deletion strains, locus YNL197C, strain WHI3, active compounds read low 1.01 | S. cerevisiae deletion strains, locus YNL224C, strain SQS1, active compounds read low 0.998 | [5] 0.993 | S. cerevisiae deletion strains, locus YOR083W, strain WHI5 (second series), active compounds read low 0.952
